Assay outcomes deposited in PubChem BioAssay by several laboratories.
Only some compounds are listed: those with a hit (about 27% of all), similar ones and a draw of the others.
CYP2C19 inh: inhibitors of human CYP2C19; CYP2C19 Supersomes, luciferin-H EGE luminescence, 30 min; P33261; inhibition, % at 5 µM; AID 778; hit rate 21% among 96,000;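 active means CYP2C19 inhibition above a set limit at 5 µM in the primary screen, cut at about 50% in these data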;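 further: plate controls were negative control wells for no effect and 2.5 mM tranylcypromine positive control for full effect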
Target sequence (P33261 whole entry, looked up): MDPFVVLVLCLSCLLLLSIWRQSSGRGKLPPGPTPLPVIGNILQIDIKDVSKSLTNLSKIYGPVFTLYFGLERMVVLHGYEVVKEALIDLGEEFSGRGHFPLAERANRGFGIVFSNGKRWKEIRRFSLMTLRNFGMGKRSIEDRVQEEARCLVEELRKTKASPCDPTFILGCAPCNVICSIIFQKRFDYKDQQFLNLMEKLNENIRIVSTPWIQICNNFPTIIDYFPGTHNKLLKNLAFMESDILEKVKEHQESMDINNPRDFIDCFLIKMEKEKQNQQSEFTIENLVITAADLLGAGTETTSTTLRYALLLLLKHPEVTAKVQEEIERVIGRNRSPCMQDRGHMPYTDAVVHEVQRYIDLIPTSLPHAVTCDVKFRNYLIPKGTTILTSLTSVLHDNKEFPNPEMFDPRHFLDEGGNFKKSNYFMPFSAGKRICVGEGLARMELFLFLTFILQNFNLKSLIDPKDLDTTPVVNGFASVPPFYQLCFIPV
CYP2C9 inhib: inhibitors of human CYP2C9; CYP2C9 Supersomes, luciferin-H conversion, luminescence; AID 777; P11712; inhibition, % at 5 µM; hit rate 20% among 96,000;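 active means blocking of liver enzyme CYP2C9 beyond about 50% at 5 µM, limit read from the data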
Cav32 inh: blocks human Cav3.2 T-type calcium channel; B-score at 10 µM; Cav3.2-expressing cells, Fluo-4 calcium fluorescence FDSS; stronger effect = lower value; hit rate 4% among 100,000;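 active means single-dose well whose peak fluorescence ratio is a statistical outlier from its plate by either plate-standardised score or position-corrected B-score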
CYP2C19 activ: increases human CYP2C19 enzyme activity; P33261; recombinant CYP2C19, luciferin-H EGE luminescence; stronger effect = higher value; 0 = fully inhibited enzyme, 1 = untreated enzyme; activation factor at 5 µM; 96,000 tested, under 10 active; AID 1025;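 active means activation factor of at least 2 at 5 µM in the primary screen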;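 further: 0 = wells with 2.5 mM tranylcypromine and 1 = vehicle-only wells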
CYP2C9 activ: increases human cytochrome P450 2C9 activity. hit rate 1.4% among 96,000. activation factor at 5 µM. recombinant CYP2C9, luciferin-H conversion, luminescence; stronger effect = higher value; factor 1 = untreated enzyme, 0 = blocked. AID 1024;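 active means activation factor of 2 or more for CYP2C9 at a 5 µM dose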;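 further: 0 = sulfaphenazole-blocked wells and 1 = vehicle-only wells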
An asterisk follows results filed as active; / = not tested or not shown.

SMILES	CYP2C19 inh	CYP2C9 inhib	Cav32 inh	CYP2C19 activ	CYP2C9 activ
O=C1C2C(C(=O)N1/N=C/c1cc([N+](=O)[O-])ccc1O)C1C=CC2C12CC2 (stereo not given)	2	21	-1.4	1	0.8
CCC(C)(C(=O)NC1CCCCC1)N(Cc1cccs1)C(=O)Cc1cccs1 (stereo not given)	23	32	-7.7*	0.8	0.7
Cc1cccc2nc(CSc3nnc4ccccn34)cn12	13	-10	-0.21	0.9	1.1
CC(C)OC(=O)C1C(=O)CC(C)(O)C(C(=O)OC(C)C)C1c1ccc(F)cc1 (stereo not given)	77*	26	-0.79	0.2	0.7
CCc1cc(/C(Cc2csc(C)n2)=N/O)c(O)cc1O	56*	31	-5.2*	0.4	0.7
CCc1ccc(NC(=O)CSc2nnc(CC)c(CC)n2)cc1	64*	49	-0.25	0.4	0.5
CC12CCC(C(=O)NCc3ccco3)(OC1=O)C2(C)C (stereo not given)	7	-6	0.013	0.9	1.1
O=C1CC(C2CCCO2)C(=O)N1c1ccccc1 (stereo not given)	/	/	0.47	/	/
O=C(COC(=O)c1ccccc1C(=O)N1CCN(c2ccccc2)CC1)Nc1ccc(F)cc1	72*	91*	-1.8	0.3	0.1
Cc1ccc(-c2noc(CN(C(=O)c3cccs3)C(C)C)n2)cc1	45	74*	-1.6	0.6	0.3
COC(=O)c1cccc(NC(=O)Cc2coc3cc(OC)ccc23)c1	/	/	-0.37	/	/
COc1ncccc1-c1nnn(-c2ccc(F)cc2)n1	/	/	0.31	/	/
CC(=O)c1oc2ccccc2c1NC(=O)CN1CCCCC1	/	/	0.23	/	/
CCc1ccc(S(=O)(=O)NCc2csc(-c3cccnc3)n2)s1	/	/	-0.03	/	/
O=C(Nc1ccccc1-c1nnn(CC(=O)N2CCc3ccccc3C2)n1)C1CCC1	20	65*	-1.1	0.8	0.4
COc1ccc(/C=C2/SC(=O)N(NS(=O)(=O)c3ccccc3)C2=S)cc1OC	-6	70*	-2.4	1.1	0.3
COCCn1cnc2c1c(=O)n(CC(=O)Nc1cc(C)on1)c(=O)n2Cc1ccccc1	19	11	0.2	0.8	0.9
O=C(CSc1nncs1)NCc1ccc2c(c1)OCO2	59*	14	0.3	0.4	0.9
CCOC(=O)C1=C(C)NC(C)=C(C(=O)OCC)C1c1nc2ccccc2[nH]1	/	/	0.43	/	/
Cc1ccc(S(=O)(=O)N(C)Cc2nc(-c3ccc(Br)cc3)no2)cc1	20	-3	0.56	0.8	1
COc1ccc(C(=O)N2CCCC(c3nc(-c4cc(OC)c(OC)c(OC)c4)no3)C2)cc1 (stereo not given)	31	66*	-2.2	0.7	0.3
Cc1ccc(S(=O)(=O)/C(C#N)=C/c2c(N3CCOCC3)nc3ccccn3c2=O)cc1	17	49	/	0.8	0.5
CCOCCCNS(=O)(=O)c1ccccc1	60*	1	-1.9	0.4	1
c1ccc(-c2cc(-c3nc(-c4ccccn4)no3)c3ccccc3n2)cc1	/	/	-1.5	/	/
O=c1c2[nH]c3ccccc3c2ncn1CCN1CCNCC1	19	5	0.039	0.8	0.9
SMILES	CYP2C19 inh	CYP2C9 inhib	Cav32 inh	CYP2C19 activ	CYP2C9 activ
COc1ccc(N2C(=O)C3CCCN3C2c2cccc(F)c2)cc1Cl (stereo not given)	8	8	0.22	0.9	0.9
COc1ccccc1Nc1nc(-c2sc(NC(=O)c3ccco3)nc2C)cs1	10	63*	0.95	0.9	0.4
O=C(CSc1nc2ccc([N+](=O)[O-])cc2[nH]1)NC1CCCCC1	64*	62*	-1	0.4	0.4
CCSc1nc2sc3c(c2c(=O)[nH]1)CCCC3	/	/	-0.22	/	/
CCN(CC)CCNC(=O)c1ccc2c(=O)n(CCc3ccccc3)c(=O)[nH]c2c1	18	-1	1	0.8	1
COc1ccc2nc(SCC(=O)N3CCN(c4ccc(F)cc4)CC3)c(C#N)cc2c1	/	/	-0.93	/	/
C=CCn1c(SCC(=O)NC(=O)NCC(C)C)nnc1C1CCCCC1	55*	4	0.37	0.4	1
CCOC(=O)c1cnn(-c2nc(-c3cccc(F)c3)cs2)c1C(F)(F)F	24	72*	1.6	0.8	0.3
Cc1cc2nnc(SCc3ccccc3)n2c(N)n1	26	27	0.0071	0.7	0.7
CC(C)(C)c1nc(SCC(=O)NCc2ccco2)c2ccccc2n1	94*	65*	-1.4	0.1	0.3
CCOc1ccc2nc(NC(=O)CN3CCC(n4nnc5cc(F)ccc54)CC3)sc2c1	80*	86*	-2.7	0.2	0.1
CCOC(=O)CCc1c(C)c2c(C)nn(-c3ccccc3)c2[nH]c1=O	/	/	-0.6	/	/
COc1ccc2nc(SCC(=O)/C(C#N)=C(\C)N)[nH]c2c1	33	15	0.3	0.7	0.8
COc1ccc(CC2C(=O)OC(C)(C)OC2=O)cc1	1	10	0.21	1	0.9
CN1CCN(C2=C(Cl)C(=O)N(c3ccc(Cl)c(Cl)c3)C2=O)CC1	79*	38	0.47	0.2	0.6
CCn1c(SCC(=O)NCCc2ccc(OC)c(OC)c2)nc2c1c(=O)n(C)c(=O)n2C	9	8	0.35	0.9	0.9
CCOc1ccccc1-c1nc(-c2ccncc2)no1	78*	-37	-0.3	0.2	1.4
CCOCCCNc1nc2c(c(=O)n(C)c(=O)n2C)n1CCCc1ccccc1	68*	82*	0.53	0.3	0.2
O=C(CSc1nnc(-c2c[nH]c3ccccc23)o1)N1CCCCC1	41	7	1.4	0.6	0.9
c1ccc(CCNc2nnnn2-c2ccccc2)cc1	58*	21	-0.81	0.4	0.8
O=C(Nc1c(F)cccc1F)c1ccc(-n2cncn2)nc1	93*	48	-0.74	0.1	0.5
COCCN(CCOC)S(=O)(=O)c1ccc(C(=O)Nc2nnc(C3CC3)o2)cc1	-20	13	0.75	1.2	0.9
CNc1nc(Cl)nc(NC(C)(C)C)n1	14	-173	0.17	0.9	2.7*
CCOc1ccc(NC(=O)C2CCCN(S(=O)(=O)c3cccc4nsnc34)C2)cc1 (stereo not given)	0	4	0.39	1	1
CCn1c(=O)n(CC(=O)N(C)Cc2ccccc2)c(=O)c2ccccc21	65*	16	0.94	0.4	0.8
